{"source": "PubChem BioAssay AID651710", "about": "(Broad Institute, 2012)", "note": "Where “and” joins values, the source holds several entries; their conditions need not be identical. Equal values may be shown once. The whole screen tested about 360,000 compounds, of which about 1,600 (0.44%) were called active.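 How the source made its calls: active means every replicate showing at least 50% inhibition; inconclusive means mean inhibition at least 50% but not in every replicate; inactive means the rest.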 The sample as a whole holds a higher share of actives than the screen did. More than one record can exist for a structure, and the calls need not agree.", "data": [{"target": "DNA repair protein RAD52 homolog (Homo sapiens) (UniProt P43351)", "sequence (P43351 whole entry, looked up)": "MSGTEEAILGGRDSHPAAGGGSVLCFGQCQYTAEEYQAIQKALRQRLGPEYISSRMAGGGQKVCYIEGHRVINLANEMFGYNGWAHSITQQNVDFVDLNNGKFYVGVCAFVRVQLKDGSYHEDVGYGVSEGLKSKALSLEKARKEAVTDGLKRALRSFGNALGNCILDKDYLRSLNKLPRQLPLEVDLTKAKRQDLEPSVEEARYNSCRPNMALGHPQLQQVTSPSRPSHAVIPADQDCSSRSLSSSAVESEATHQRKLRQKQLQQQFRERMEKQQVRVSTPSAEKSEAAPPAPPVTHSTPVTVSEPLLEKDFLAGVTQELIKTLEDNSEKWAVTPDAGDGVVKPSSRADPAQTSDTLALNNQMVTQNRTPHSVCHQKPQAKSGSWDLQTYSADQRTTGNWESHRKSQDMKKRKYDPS", "experiment": "blockers of RAD52 strand annealing activity – biochemical, FRET, single point, set 2, primary screen (AID 651710)", "details": "recombinant RAD52 DNA annealing, FRET fluorescence; at 18.7 µM; stronger effect = higher value", "values": [{"molecule": "CN(C)CC(=O)N1[C@H](CO)[C@@H](c2ccc(-c3cccc(C(=O)N(C)C)c3)cc2)[C@@H]1C#N", "inhibition": "-31.9% (inactive)"}, {"molecule": "CS(=O)(=O)N1[C@H](C#N)[C@H](c2ccc(C#CC3CC3)cc2)[C@H]1CO", "inhibition": "-26.1% (inactive)"}, {"molecule": "O=C(NCCc1ccccn1)c1cc(-c2ccc(Cl)cc2)nc2ccccc12", "inhibition": "-15.9% (inactive)"}, {"molecule": "COCC(=O)NC[C@@H]1[C@@H](c2ccc(C3=CCCC3)cc2)[C@@H](CO)N1C(C)=O", "inhibition": "2.17% (inactive)"}, {"molecule": "CCCNC(=O)N(C)C[C@@H]1Oc2ncc(C#CC(C)C)cc2C(=O)N([C@H](C)CO)C[C@H]1C", "inhibition": "-2.25% (inactive)"}, {"molecule": "COC(=O)N(C)C[C@@H]1OCc2cnnn2CCCC(=O)N([C@@H](C)CO)C[C@@H]1C", "inhibition": "0.525% (inactive) and 0.31% (inactive)"}, {"molecule": "C[C@H](NC(=O)C[C@@H]1C=C[C@H](NC(=O)CN2CCOCC2)[C@H](CO)O1)c1ccccc1", "inhibition": "3.29% (inactive)"}, {"molecule": "O=C(NCCN1CCOCC1)c1cccc(S(=O)(=O)Nc2ccc(F)cc2)c1", "inhibition": "2.89% (inactive)"}, {"molecule": "COc1cccc(NC(=O)Nc2ccc3c(c2)OC[C@@H](C)NC[C@@H](C)[C@H](OC)CN(C)C3=O)c1", "inhibition": "84.4% (active)"}, {"molecule": "Cc1ccc(C(=O)N/C(=C/c2ccc(-c3cccc([N+](=O)[O-])c3)o2)C(=O)NCCCN(C)C)cc1", "inhibition": "65.9% (active)"}, {"molecule": "COc1ccc2c3c(n(C)c2c1)[C@H](CO)N(S(=O)(=O)c1ccc(C)cc1)CC31CCN(C(=O)c2ccccn2)CC1", "inhibition": "21.8% (inactive)"}, {"molecule": "Cc1oc2c(c1C(=O)N1CCOCC1)C(=O)c1ccccc1C2=O", "inhibition": "-120% (inactive)"}, {"molecule": "C[C@@H]1CN([C@@H](C)CO)C(=O)Cc2cc(NC(=O)Nc3ccc4c(c3)OCO4)ccc2O[C@H]1CN(C)S(=O)(=O)c1ccccc1", "inhibition": "2.34% (inactive)"}, {"molecule": "COC(=O)Cc1nnn2c1[C@H](C)[C@@H](OC)c1cc(Br)ccc1-2", "inhibition": "-4.62% (inactive)"}, {"molecule": "O=C(/C=C/c1ccc(Cl)cc1)Nc1ccc(Br)cn1", "inhibition": "-0.893% (inactive)"}, {"molecule": "CCCCCCCCCCOC(=O)Cn1c(COc2ccc(C)cc2)[n+](C)c2ccccc21", "inhibition": "79.8% (active)"}, {"molecule": "COCC(=O)N1CC(=O)N2[C@H](C1)[C@H](c1ccc(C#CC3CCCCC3)cc1)[C@@H]2CO", "inhibition": "6.1% (inactive)"}, {"molecule": "C[C@H](CO)N1C[C@H](C)[C@@H](CN(C)Cc2ccc(-c3ccccc3)cc2)Oc2ccc(NC(=O)CCC(F)(F)F)cc2CC1=O", "inhibition": "23.2% (inactive)"}, {"molecule": "O=C(C[C@@H]1CC[C@@H]2[C@H](COC[C@@H](O)CN2S(=O)(=O)c2ccccc2)O1)NCC1CCCCC1", "inhibition": "91% (active)"}, {"molecule": "CCCNC(=O)[C@@H]1[C@@H](CO)[C@@H]2Cn3c(cccc3=O)[C@H]1N2C(=O)C1CC1", "inhibition": "-0.051% (inactive)"}, {"molecule": "CCCC#Cc1cnc2c(c1)C(=O)N([C@H](C)CO)C[C@H](C)[C@@H](CN(C)Cc1ccccc1)O2", "inhibition": "-1.46% (inactive)"}, {"molecule": "CC=Cc1ccc2n(c1=O)C[C@@H]1[C@@H](CO)[C@H](C(=O)N(C)C)[C@H]2N1CCc1ccccc1", "note": "(mixture of isomers)", "inhibition": "-10.1% (inactive)"}, {"molecule": "COc1ccc(N(Cc2ccc(N(C)C)cc2)C(=O)c2ccc(S(C)(=O)=O)cc2)cc1", "inhibition": "2.51% (inactive)"}, {"molecule": "C[C@H]1CN([C@@H](C)CO)S(=O)(=O)c2ccc(-c3ccccc3)cc2O[C@H]1CN(C)C(=O)CC1CC1", "inhibition": "5.01% (inactive)"}, {"molecule": "Cc1occc1C(=O)N/N=C/c1ccc(-c2cccc([N+](=O)[O-])c2)o1", "inhibition": "-14% (inactive)"}, {"molecule": "CO[C@@H]1CN(C)C(=O)c2ccc(NC(=O)Nc3ccccc3)cc2OC[C@@H](C)N(C(=O)CN(C)C)C[C@H]1C", "inhibition": "5.57% (inactive)"}, {"molecule": "COc1ccc(S(=O)(=O)N(C)CC(=O)N2CCCC2)cc1", "inhibition": "-9.04% (inactive)"}, {"molecule": "CO[C@@H]1CN(C)C(=O)c2cc(NS(=O)(=O)c3cn(C)cn3)ccc2OC[C@@H](C)N(CCC(F)(F)F)C[C@H]1C", "inhibition": "7.94% (inactive)"}, {"molecule": "CN(C)CCNC(=O)c1ccc(Cl)c2cc3ccccc3nc12", "inhibition": "94.5% (active)"}, {"molecule": "CN(C)CCN1CCN(c2cc(-c3cccc(Cl)c3)nc3ccnn23)CC1", "inhibition": "91.4% (active)"}, {"molecule": "COc1cccc(-c2cnc3c(c2)C(=O)N([C@@H](C)CO)C[C@@H](C)[C@H](CN(C)C(=O)CN(C)C)O3)c1", "inhibition": "18.6% (inactive)"}, {"molecule": "O=C(C1CCCCC1)N1CC2(C1)[C@H](c1ccccc1)[C@H](CO)N2CC1CCCC1", "inhibition": "-23.5% (inactive)"}, {"molecule": "C[C@H](CO)N1C[C@H](C)[C@H](CN(C)C(=O)Nc2ccc(C(F)(F)F)cc2)Oc2ccc(NS(C)(=O)=O)cc2CC1=O", "inhibition": "-1.01% (inactive)"}, {"molecule": "Cc1noc(C)c1S(=O)(=O)Nc1cccc2c1O[C@@H](CN(C)S(=O)(=O)c1cn(C)cn1)[C@@H](C)CN([C@H](C)CO)C2=O", "inhibition": "-26.9% (inactive)"}, {"molecule": "CC=Cc1ccc2n(c1=O)C[C@@H]1[C@@H](CO)[C@H](C(=O)NCCCN3CCOCC3)[C@H]2N1Cc1cocn1", "note": "(mixture of isomers)", "inhibition": "-8.14% (inactive)"}, {"molecule": "CCN(C[C@@H]1[C@H](c2ccccc2)[C@@H](CO)N1CC1CC1)C(=O)c1ccccn1", "inhibition": "-2.51% (inactive)"}, {"molecule": "CO[C@H]1CN(C)C(=O)c2ccc(NC(=O)Nc3ccc(F)cc3)cc2OC[C@@H](C)NC[C@H]1C", "inhibition": "-5.12% (inactive)"}, {"molecule": "COc1ccc(C#Cc2ccc3c(c2)[C@]2(C(=O)N3)[C@H](c3ccccc3OCCO)N3[C@H](c4ccccc4)[C@H](c4ccccc4)OC(=O)[C@H]3[C@@H]2C(=O)N2CCCCCCC2)cc1", "inhibition": "55.6% (active)"}, {"molecule": "O=C(NC1CCC1)[C@H]1[C@H](CO)[C@H]2Cn3c(ccc(C4=CCCCC4)c3=O)[C@@H]1N2CC1CC1", "inhibition": "1.51% (inactive)"}, {"molecule": "COc1cccc(S(=O)(=O)N2C[C@@H]3N[C@H](C2)C3c2ccc(-c3cccc(C(=O)N(C)C)c3)cc2)c1", "note": "(stereo partly specified)", "inhibition": "10.5% (inactive) and 16.9% (inactive)"}, {"molecule": "O=C(Cc1ccccn1)N[C@H]1CC[C@@H](CC(=O)N2CCCCC2)O[C@@H]1CO", "inhibition": "-3.74% (inactive)"}, {"molecule": "O=C(Nc1ccccc1)[C@@H]1[C@@H](CO)[C@@H]2Cn3c(cccc3=O)[C@@H]2N1C(=O)C1CC1", "inhibition": "2.14% (inactive)"}, {"molecule": "N#Cc1cccc(-c2ccc(C3[C@H]4CNC[C@@H]3N4S(=O)(=O)c3ccc(-c4ccccc4)cc3)cc2)c1", "note": "(stereo partly specified)", "inhibition": "73.9% (active) and 22.4% (inactive)"}, {"molecule": "Cc1ccccc1-c1ccc(C2[C@@H]3CN(C(=O)C4CCCCC4)C[C@H]2N3)cc1", "note": "(stereo partly specified)", "inhibition": "54.8% (active) and 0.102% (inactive)"}, {"molecule": "O=S(=O)(c1ccccc1)N1CCCCN2[C@H](C1)[C@H](c1ccc(-c3ccccc3)cc1)[C@@H]2CO", "inhibition": "-26.6% (inactive)"}, {"molecule": "CC=Cc1ccc2n(c1=O)C[C@@H]1[C@@H](CO)[C@H](C(=O)NCC)[C@H]2N1CCC(F)(F)F", "note": "(mixture of isomers)", "inhibition": "75.5% (active)"}, {"molecule": "CO[C@H](CN(C)S(=O)(=O)c1ccc(C)cc1)[C@@H](C)CN(Cc1ccccc1Cl)[C@@H](C)CO", "inhibition": "-2.08% (inactive)"}, {"molecule": "CC(=O)c1cccc(-c2cnc3c(NC=O)cc(-c4ccc(N5CCN(C)CC5)cc4)cn23)c1", "inhibition": "73.8% (active)"}, {"molecule": "O=C(C[C@@H]1C=C[C@@H](NC(=O)C2CCC2)[C@H](CO)O1)NCC1CC1", "inhibition": "-2.1% (inactive)"}, {"molecule": "COc1ccc2c3c(n(C)c2c1)[C@@H](CO)NCC31CCN(CC2CCCC2)CC1", "inhibition": "37.5% (inactive)"}, {"molecule": "COCCNC(=O)C[C@@H]1C[C@@H]2c3cc(NC(=O)Nc4ccc(C(F)(F)F)cc4)ccc3O[C@@H]2[C@@H](CO)O1", "inhibition": "1.63% (inactive)"}, {"molecule": "CC(=O)N(C)C[C@H]1Oc2ncc(C#CC3(O)CCCC3)cc2C(=O)N([C@@H](C)CO)C[C@@H]1C", "inhibition": "9.64% (inactive)"}, {"molecule": "O=C(Cc1ccccc1)N1CC[C@@H]2[C@H](CO)Nc3ccc(-c4ccccc4)cc3[C@@H]21", "inhibition": "-10.7% (inactive)"}, {"molecule": "COc1ccccc1-c1ccc2c(c1)O[C@@H](CN(C)CC1CCOCC1)[C@H](C)CN([C@@H](C)CO)S2(=O)=O", "inhibition": "17% (inactive)"}, {"molecule": "CCC(=O)Nc1ccc2c(c1)C(=O)N(C)[C@@H]1CC[C@@H](CC(=O)NCCc3ccccc3)O[C@H]1CO2", "inhibition": "-0.75% (inactive)"}, {"molecule": "CC(=O)N1[C@@H](CO)[C@H](c2ccccc2)[C@@H]1CN(C(=O)c1ccccc1)C(C)C", "inhibition": "-18% (inactive)"}, {"molecule": "O=C(C[C@H]1CC[C@H](NC(=O)Nc2ccccc2F)[C@@H](CO)O1)NCc1ccccc1", "inhibition": "-8.56% (inactive)"}, {"molecule": "C/C=C/c1ccc(C2[C@H]3CNC[C@@H]2N3Cc2cccc(F)c2)cc1", "note": "(stereo partly specified)", "inhibition": "16.5% (inactive)"}, {"molecule": "CC(C)NC(=O)N(C)C[C@H]1OCCCC[C@H](C)Oc2ccc(NS(=O)(=O)c3ccc(Cl)cc3)cc2C(=O)N([C@@H](C)CO)C[C@H]1C", "inhibition": "15.1% (inactive)"}, {"molecule": "NCCCCCC(=O)N/N=C/c1ccc2nccnc2c1", "inhibition": "87.9% (active)"}, {"molecule": "N#Cc1cccc(-c2ccc(C3[C@H]4CNC[C@@H]3N4Cc3cncnc3)cc2)c1", "note": "(stereo partly specified)", "inhibition": "-10.4% (inactive)"}]}]}
